Rows were chosen to be rich in hits. Some 1.6% of all compounds tested hit in one or more screens of this group.
KCNQ2 inh – blocks the rat KCNQ2 potassium channel. B-score at 10 µM. CHO-K1 KCNQ2, FluxOR thallium flux, 20 min; active compounds read low. 310,000 tested, 1.1% active. O88943;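 active means fluorescence ratio B-score at most minus 3 library SDs, with starting brightness B-score within 2 library SDs, cut at about -5.5 in these data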
KCNQ2 pot – enhances the rat KCNQ2 potassium channel; CHO-K1 KCNQ2, FluxOR thallium flux fluorescence; active compounds read high; 310,000 tested, 0.54% active; B-score at 10 µM;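 active means fluorescence ratio B-score at least 3 SD of library B-scores, with initial fluorescence B-score within 3 of them, cut at about 5.3 in these data; same plate scores as AID 2156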;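 further: B-score of peak minus minimum over baseline fluorescence ratio after K+ and Tl+ stimulus; positive B-score means potentiation of KCNQ2 with more thallium influx and brighter signal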
Kir21 conf inh – confirmation of mouse Kir2.1 potassium channel inhibitors. Kir2.1-expressing cells, FluxOR thallium flux fluorescence; active compounds read low. shares compounds with KCNQ2 pot. 2,300 tested, 41% active. Tl flux remaining, % of negative control (active compounds read low), % at 10 µM;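 active means Primary-screen hit whose thallium flux fell at least 3 control SD below untreated wells in both duplicates, with normal baseline fluorescence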;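 further: 0% = blank wells without stimulus and 100% = stimulated no-compound controls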
Target sequence (P35561 whole entry, looked up): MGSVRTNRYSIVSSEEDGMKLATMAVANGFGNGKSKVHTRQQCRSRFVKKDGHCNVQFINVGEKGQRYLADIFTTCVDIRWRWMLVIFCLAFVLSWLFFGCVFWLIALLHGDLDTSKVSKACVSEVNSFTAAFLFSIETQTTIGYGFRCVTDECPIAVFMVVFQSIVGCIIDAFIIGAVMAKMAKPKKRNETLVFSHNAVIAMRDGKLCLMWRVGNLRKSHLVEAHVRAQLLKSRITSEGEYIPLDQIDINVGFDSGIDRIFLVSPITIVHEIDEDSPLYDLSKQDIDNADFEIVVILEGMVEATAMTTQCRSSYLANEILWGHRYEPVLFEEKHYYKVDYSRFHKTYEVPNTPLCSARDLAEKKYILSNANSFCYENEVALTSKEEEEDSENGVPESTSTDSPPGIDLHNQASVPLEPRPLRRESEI
HEK293 Tl flux – parental HEK293 activity in Kir2.1 inhibitor counter-screen; shares compounds with KCNQ2 pot; parental HEK293 cells, FluxOR thallium flux fluorescence; 0% = unstimulated blank wells; FluxOR signal as % of negative control (100 = no effect), % at 10 µM; 2,300 tested, 19% active; AID 2105;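 active means dye signal at least 3 control SD above or below untreated wells in both duplicates, raw fluorescence within 3, either direction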;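 further: percent is based on the flux ratio of peak minus minimum fluorescence over baseline F0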
CHO-K1 ctr – parental CHO-K1 activity in KCNQ2 potentiator counter-screen | 1,200 tested, 43% active | shares compounds with KCNQ2 pot | AID 2282 | parental CHO-K1 cells, FluxOR thallium flux fluorescence; zero = vehicle mean+3SD, 100% = vehicle-minus-blank window | activity increase over 3SD of controls, % at 10 µM;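 active means signal rise of at least 3 SD above the untreated control mean, in both duplicate wells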;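 further: counter screen of KCNQ2 potentiator hits so any rise reflects channel-independent effects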
KCNQ1 sel pot – human KCNQ1 counter-target activity of KCNQ2 potentiators; shares compounds with KCNQ2 pot; CHO KCNQ1 stable, FluxOR thallium flux fluorescence; beyond 3SD, as % of vehicle-control signal; activation over 3SD threshold, % at 10 µM; 1,200 tested, 28% active; AID 2283;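 active means fluorescence ratio rise of at least 3 SD of vehicle wells above their mean, in both replicate wells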;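 further: 0% = vehicle mean plus 3 SD and 100% = vehicle minus unstimulated blank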
KCNQ2 pot conf – rat KCNQ2 channel potentiator confirmation | shares compounds with KCNQ2 pot | CHO-KCNQ2 cells, FluxOR thallium flux fluorescence | potentiation, less the hit threshold, % at 10 µM | 1,200 tested, 68% active;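 active means fluorescence ratio rising 3 SD or more over the vehicle control mean in both replicates, plus primary screen hit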;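 further: peak minus minimum thallium fluorescence divided by baseline after K/Tl stimulus; 0% = vehicle mean plus 3 SD and 100% = vehicle minus unstimulated blank difference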
Kir2-1 sel – tests whether KCNQ2 potentiators also affect mouse Kir2.1; shares compounds with KCNQ2 pot; HEK293 Kir2.1, FluxOR thallium flux fluorescence; activity over 3SD threshold, % at 10 µM; 1,200 tested, 2% active; AID 2345;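 active means fluorescence ratio rise of at least 3 SD above the vehicle-control mean, seen in both replicates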;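 further: 0% = vehicle mean plus 3 SD and 100% = vehicle minus no-stimulus blank window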
KCNQ2 W236L pot – KCNQ2 potentiators acting on retigabine-insensitive rat KCNQ2 W236L mutant. shares compounds with KCNQ2 pot. CHO KCNQ2-W236L, automated patch clamp current. current increase over 3SD of negative controls (%), active compounds read high, % at 25 µM. 940 tested, 10% active. AID 2558;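 active means current increase at least 3 SD of the untreated controls above them in both duplicate recordings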
* = called active by the depositor; i = inactive; . = no result given.

SMILES	KCNQ2 inh	KCNQ2 pot	Kir21 conf inh	HEK293 Tl flux	others
CSC(=S)N/N=C(\C)c1ccccc1	i	8.7*	i	288%*	CHO-K1 ctr=-12;KCNQ1 sel pot=-12;KCNQ2 pot conf=26*;Kir2-1 sel=-15;KCNQ2 W236L pot=9.3%*
CC1CCCC(n2c(=S)[nH]c3ccccc3c2=O)C1C (configuration not stated)	i	11*	i	i	CHO-K1 ctr=-15;KCNQ1 sel pot=-19;KCNQ2 pot conf=6.8*;Kir2-1 sel=-27;KCNQ2 W236L pot=i
CCS(=O)(=O)N1Cc2ccccc2CC1C(=O)NC(C)C12CC3CC(CC(C3)C1)C2 (configuration not stated)	i	.	.	.
N#CC1=C(N)N(c2ccccc2)C(c2ccco2)C1(C#N)C#N (configuration not stated)	i	.	.	.
CCOC(=O)N(NC(=O)C(O)(C(C)C)C(C)C)c1ccccc1	i	.	.	.
COc1ccc(C(CCNCc2ccccc2)c2ccc(F)cc2)cc1 (configuration not stated)	i	.	.	.
C[C@@H]1[C@H]2[C@@H](O[C@@H]3O[C@H](CO)[C@@H](O)[C@H](O)[C@H]3O)OC=C(C(=O)O)[C@H]2C[C@@H]1O	i	.	.	.
Cn1c(=O)[nH]c(=O)c2c1nc(N1CCCCCC1)n2CCOc1ccccc1	i	.	.	.
COc1ccc(CC(=O)Nc2ccccc2N2CCCCC2)cc1OC	i	.	i	78%*
COc1cccc(SCc2noc(C(=O)NCC3CC3)c2C(=O)NCC2CC2)c1	i	.	.	.
CCc1cccc(C)c1NC(=O)COC(=O)C1CCN(S(=O)(=O)c2ccccc2)CC1	i	1.9	.	.
Oc1c(Br)cc(Br)cc1/C=N/n1c(-c2ccccc2)n[nH]c1=S	i	11*	i	i	CHO-K1 ctr=12*;KCNQ1 sel pot=-10;KCNQ2 pot conf=11*;Kir2-1 sel=-42;KCNQ2 W236L pot=i
c1ccc(Oc2cnc3ccccc3n2)cc1	i	2.2	.	.
Cc1cc(-c2csc3nc[nH]c(=S)c23)cc(C)c1C	i	15*	i	262%*	CHO-K1 ctr=-9;KCNQ1 sel pot=-17;KCNQ2 pot conf=36*;Kir2-1 sel=-20;KCNQ2 W236L pot=i
COc1ccc(C(=O)/C(=C\c2ccco2)N2C=CC=CC2=C(C#N)C#N)cc1	i	.	70%*	61%*
CCCCNC(=S)N(CCCN(C)C)Cc1cc2cc3c(cc2[nH]c1=O)OCO3	i	.	.	.
CCN1C(=O)C(CC(=O)Nc2ccc(OC)cc2)N(CCc2ccccc2)C1=S (configuration not stated)	i	.	.	.
N#Cc1ccccc1CSc1nc2ccsc2c(=O)n1Cc1ccccn1	i	.	.	.
CC1(C)CC(n2c(=S)[nH]c3ccccc3c2=O)CCO1 (configuration not stated)	i	0.74	.	.
O=C(Cc1ccccc1)N/N=C/c1cc(Br)cc(Cl)c1O	i	6.1*	i	i	CHO-K1 ctr=4.8*;KCNQ1 sel pot=-20;KCNQ2 pot conf=20*;Kir2-1 sel=-34;KCNQ2 W236L pot=25%*
COc1ccccc1CNCc1ccc(C)cc1	i	.	.	.
COc1ccc(CCNC(=O)C2CCC(C(C)(C)C)CC2)cc1OC (configuration not stated)	i	.	48%*	i
O=[N+]([O-])c1ccccc1COc1ccc(Cl)c2cccnc12	i	.	.	.
CN(C)C(CNC(=O)c1ccc(C(=O)c2ccccc2)cc1)c1ccccc1 (configuration not stated)	i	.	.	.
O=C(NCc1ccccc1F)C1CCCN1C(=O)Nc1ccc(Cl)cc1 (configuration not stated)	i	0.37	.	.
SMILES	KCNQ2 inh	KCNQ2 pot	Kir21 conf inh	HEK293 Tl flux	others
CN(C(=O)COC(=O)/C=C/c1ccc(F)cc1)c1c(N)n(Cc2ccccc2)c(=O)[nH]c1=O	i	1.2	.	.
CN(C)CC/C=C1/c2ccc(F)cc2Sc2ccc(Cl)cc21	-5.8*	-5.8	i	i
S=C(NCC1CCCO1)Nc1ccccc1 (configuration not stated)	i	.	.	.
Cc1cc(Cl)ccc1OC(C)C(=O)NCCc1ccc2c(c1)OCCO2 (configuration not stated)	i	.	.	.
C/C(=N\NC(=O)C1COc2ccccc2O1)c1ccc(N2CCOCC2)cc1 (configuration not stated)	i	9.2*	i	i	CHO-K1 ctr=26*;KCNQ1 sel pot=-14;KCNQ2 pot conf=-20;Kir2-1 sel=-35
Cc1nc(SCC(=O)NCc2ccco2)c2c(C)c(C)sc2n1	i	.	.	.
CC(C)CCn1c(=O)c2ccccc2n2c(CN3CCOCC3)nnc12	i	0.63	.	.
Cc1cc(C)n(/N=C/c2cc(Cl)cc(Cl)c2O)c(=O)c1	i	9.8*	i	i	CHO-K1 ctr=-14;KCNQ1 sel pot=39*;KCNQ2 pot conf=-13;Kir2-1 sel=-41
CCOC(=O)c1c(-c2ccccc2)csc1NC(=S)NC	i	7.8*	i	220%*	CHO-K1 ctr=-4;KCNQ1 sel pot=-22;KCNQ2 pot conf=7.3*;Kir2-1 sel=-27;KCNQ2 W236L pot=i
Cc1ccc(NCCC(=O)c2cccs2)cc1Cl	i	.	.	.
COc1ccc(NC(=O)N2CCCC2C(=O)NCc2cccs2)cc1 (configuration not stated)	i	1.8	.	.
Cc1cc(C)n(/N=C/c2ccccc2O)c(=O)c1	i	.	.	.
O=C(O)C1CC=CCC1C(=O)NCc1ccc(Cl)c(Cl)c1 (configuration not stated)	i	0.7	.	.
CC(NCCCOc1cccc2ccccc12)c1ccccc1 (configuration not stated)	i	.	14%*	i
C=CCN(CC=C)C(=S)NC(=O)c1ccc(-c2ccccc2)cc1	i	7.3*	i	420%*	CHO-K1 ctr=-3;KCNQ1 sel pot=22*;KCNQ2 pot conf=89*;Kir2-1 sel=-4;KCNQ2 W236L pot=i
C=CCc1cccc(/C=N/NC(=O)CNc2cccc3ccccc23)c1O	i	0.98	.	.
O=C(Nc1ccc(-n2cnnn2)cc1)C1CCC1	i	.	.	.
Cc1ccc(NC(=S)N(CCN2CCCCC2)Cc2ccco2)cc1Cl	i	.	.	.
Cc1ccc(/C=C/C(=O)OCc2nc(N)nc(Nc3ccccc3C)n2)o1	i	6.9*	i	i	CHO-K1 ctr=144*;KCNQ1 sel pot=-6;KCNQ2 pot conf=2.1*;Kir2-1 sel=-46;KCNQ2 W236L pot=i
CC(OC(=O)CCCNC(=O)c1ccc(Cl)cc1)C(=O)N(C)Cc1ccccc1 (configuration not stated)	i	0.68	.	.
CCCN(CCC)CCCNC(=S)Nc1ccc2nc3n(c(=O)c2c1)CCCCC3	i	0.03	.	.

High-throughput results (PubChem BioAssay)
